Data as given in PubChem BioAssay (NCI).
Compounds without any hit were thinned out: in the full panel of roughly 83,000, 20% have a hit.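 A percent growth of 40 corresponds to 60% growth inhibition; 0 means no net growth; -100 means all cells died. Active threshold: below 10.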 Active and inactive are the calls of the source.

System: A498 renal
Assay: NCI-60 one-dose screen, 48 h (100 = growth as untreated, 0 = no growth, -100 = all killed)
Details: 10 µM unless noted

SMILES	growth
Nc1ccc(F)c(Cl)c1F	95% (inactive)
COc1ccc(Br)c2c1C(=O)CC2	169% (inactive)
Oc1cccnc1CN1CCCC1	108% (inactive)
CC(C)(CC(=O)O)CC(=O)O	93.7% (inactive)
CN=S(=O)(OCCCCCOS(=O)(=NC)c1ccc(C)cc1)c1ccc(C)cc1 (stereo not drawn)	87.6% (inactive)
NC(CO)(CO)c1ccccc1	101% (inactive)
CC1CC2C3CCC4=CC(=O)CCC4(C)C3CCC2(C)C1(O)C(=O)CO (stereo not drawn)	73% (inactive)
CC(c1ccccc1)N1C(=O)CSC1=S (stereo not drawn)	78.1% (inactive)
CN1CCN(C(=S)S)CC1	118% (inactive)
Nc1ncnc(Nc2ccccc2)n1	128% (inactive)
O=c1cc(C(F)(F)F)[nH]c(=S)[nH]1	139% (inactive)
CCOC(=O)c1c(C)[nH]c(C)c1C=O	92% (inactive)
CCOP(=O)(NC(c1ccccc1)c1ccccc1)OCC	102% (inactive)
CC(C)(C)[Si](C)(C)OCC1OC(n2cnc3c(N)ncnc32)CC1OS(C)(=O)=O (stereo not drawn)	67.6% (inactive)
Nc1nc(Cl)cc(Cl)n1	118% (inactive)
C=C(C)COc1ccc(C(C)(C)C)cc1	105% (inactive)
Nc1ccc2c(c1)Cc1cc(N)c(N)cc1-2	98.8% (inactive)
Clc1ccc(C(SCc2ccccc2)SCc2ccccc2)cc1	81.3% (inactive)
O=[N+]([O-])c1ccc(-c2nc(N(CCO)CCO)c3ccccc3n2)o1	-77.1% (active)

SMILES	growth
CCNC(=O)OCCc1c2ccccc2nc2ccccc12	111% (inactive)
C=C(OC(C)=O)c1ccccc1	95.3% (inactive)
O=C(OCc1ccccc1)n1nnc2ccccc21	124% (inactive)
Cc1ccc2nc(N)nnc2c1	95.2% (inactive)
CC(=O)NC(CCC(=O)c1ccccc1)C(=O)O (stereo not drawn)	99.4% (inactive)
CCOC(=O)/C(C#N)=C\c1c[nH]c2ccccc12	153% (inactive)
CCN(C(=O)Nc1ccccc1Cl)c1ccccc1	102% (inactive)
Nc1cc2ccccc2c(O)c1O	97.2% (inactive)
NC(CSSCC(N)C(=O)O)C(=O)O (stereo not drawn)	-7.36% (active)
COc1cc(C(=O)N2CCN(c3ccccc3)CC2)c2ccccc2n1	32.3% (inactive)
Cc1ccc(C)c(CCO)c1	85.8% (inactive)
S=c1nc2[nH]c3ccccc3c2n[nH]1	95.7% (inactive)
NCCCN1CCCC1=O	103% (inactive)
Cc1c(Cl)cccc1N=C=S	117% (inactive)
O=[n+]1ccn([O-])c2ccccc21	81% (inactive)
Nc1ncnc2c1ncn2C1OC(CO)C2OC21 (stereo not drawn)	85.4% (inactive)
CCOc1ccc2c(c1)c(C)cc(C)[n+]2CC	88.9% (inactive)
Cc1ccc(S(N)(=O)=O)cc1Cl	106% (inactive)
O=C1C=Cc2ccccc2/C1=C/c1[nH]c(=O)[nH]c1O	32.7% (inactive)
